# TDP1 cell noCPT: qHTS for Inhibitors of human tyrosyl-DNA phosphodiesterase 1 (TDP1): qHTS in cells in absence of CPT. DT40 Tdp1-/- hTDP1 cells, no CPT, ATP luminescence, 48 h. Potency, µM (highest dose often 46.2 µM), for inactives: top-dose activity change, negative = growth inhibition, hits mostly inhibitors. 420,000 compounds, 15% hits. AID 686978, 2013; further: nearly all actives have a fitted effect of over 55% in size
#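 A cellular qHTS used chicken DT40 cells lacking endogenous Tdp1 but carrying stably transfected human TDP1. Compounds were applied without camptothecin, and cell growth kinetics were judged by ATP-dependent luminescence after ≥48 hr.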
# DT40 TDP1 CPT: qHTS for Inhibitors of human tyrosyl-DNA phosphodiesterase 1 (TDP1): qHTS in cells in presence of CPT | chicken DT40 Tdp1-/-;hTDP1 cells + 20 nM CPT, ATP luminescence, 48 h | Potency, µM (highest dose often 46.2 µM), inactives show at the top dose activity change, negative = growth inhibition, hits mostly inhibitors | 420,000 compounds, 12% hits; further: nearly all actives have a fitted effect of over 55% in size
#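 Cell growth measured by CellTiter-Glo luminescence after a minimum 48 h, 37 C compound exposure with 20 nM CPT in Tdp1-knockout DT40 cells stably expressing hTDP1, seeded 400/well; qHTS titration format.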
# RORg inh: qHTS for inhibitors of ROR gamma transcriptional activity; Potency, µM (titrated, usually from 53.6 µM), for the others: at the highest dose activity change, negative = inhibition, most hits filed as inhibitors; Drosophila S2 Gal4-RORgamma UAS-luciferase reporter, 20 h; AID 2551, 2010; 310,000 compounds, 5.4% hits; Nuclear receptor ROR-gamma (Mus musculus), P51450; further: nearly all actives have a fitted effect of over 60% in size
# Target sequence (P51450 whole entry, looked up, the tested form may be a part): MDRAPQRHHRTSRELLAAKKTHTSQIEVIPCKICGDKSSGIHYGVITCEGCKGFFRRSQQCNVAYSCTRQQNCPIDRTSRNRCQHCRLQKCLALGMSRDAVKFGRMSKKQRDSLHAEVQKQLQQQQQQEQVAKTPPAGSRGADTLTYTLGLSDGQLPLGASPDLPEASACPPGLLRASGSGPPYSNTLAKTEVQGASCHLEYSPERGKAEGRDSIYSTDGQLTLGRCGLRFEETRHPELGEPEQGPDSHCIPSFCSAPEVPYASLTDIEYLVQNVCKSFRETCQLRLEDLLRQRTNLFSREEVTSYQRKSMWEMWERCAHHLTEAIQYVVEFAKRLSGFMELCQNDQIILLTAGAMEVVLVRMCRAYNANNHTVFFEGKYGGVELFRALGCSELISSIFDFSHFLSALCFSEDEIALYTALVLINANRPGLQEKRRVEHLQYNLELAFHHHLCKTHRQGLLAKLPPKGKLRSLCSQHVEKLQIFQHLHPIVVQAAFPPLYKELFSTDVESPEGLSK
#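 A Gal4/UAS one-hybrid system in insect cells: metallothionein-promoter Gal4–ROR gamma fusion plus Photinus luciferase reporter. Copper sulfate 700 uM final, 20 hr ambient incubation, luminescent detection after 10 min with reagent.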
# TDP1 inh: qHTS Assay for Inhibitors of Tyrosyl-DNA Phosphodiesterase (TDP1); Tyrosyl-DNA phosphodiesterase 1 (Homo sapiens), Q9NUW8; 350,000 compounds, 0.28% hits; recombinant TDP1, AlphaScreen DNA substrate cleavage; Potency, µM (titrated, usually from 130 µM), for inactives: top-dose activity change, negative = inhibition, usual class: inhibitors; further: nearly all actives have a fitted effect of over 40% in size
#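 E. coli-derived human Tdp1, 1 nM final. Cpd preinc 15 min RT; substrate 15 nM final, 5 min RT; AS bead mix 10 ug/ml final, 10 min RT. Signal loss = tyrosine-FITC cleavage. No-enzyme wells = max signal.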
# VP16 counter: VP16 counterscreen qHTS for inhibitors of ROR gamma transcriptional activity; Drosophila S2 Gal4-VP16 UAS-luciferase, luminescence, 20 h; Potency, µM (highest dose often 53.6 µM), for the others: top-dose activity, negative = inhibition, actives largely listed as inhibitors; 310,000 compounds, 3.5% hits;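 further: Gal4-VP16 expression switched on by copper sulfate through the metallothionein promoter; nearly all actives have a fitted effect of over 50% in size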
# Active calls of the source: *; ? = inconclusive; nt = not tested or not shown; ! = a repeat was not active; [ ] = remark or other dose. This is a sample that favours compounds with a hit; in the whole collection about 19% have one here. The call rests on the fitted dose curve; in most records, active means well fitted curve in the direction sought with a large enough effect; inconclusive means small, poorly fitted or top-dose-only effect, or another doubt; inactive means no such curve, though single readings can be large; an effect the other way counts as inactive or inconclusive. On the % scale 0 is the no-effect control and ±100 the full control effect; potency means the concentration at half of the fitted maximal effect.
SMILES,TDP1 cell noCPT,DT40 TDP1 CPT,RORg inh,TDP1 inh,VP16 counter
O=c1[nH]c2ccccc2n1C1CCN(C(c2cccc3ccccc23)c2nnnn2Cc2ccccc2)CC1 (centres undefined),8.2µM*,12µM*,nt,nt,nt
Cc1c(C(=O)NCc2nccs2)cnn1-c1ncc2c(n1)-c1ccccc1CC2,21µM*,9.2µM*,nt,nt,nt
O=C1/C(=C/c2ccccc2Cl)N2CCC1CC2,1%,?,-3%,nt,-16%
CC(C)c1ccc(CNC(=O)c2ccc(N3CCCC3)c(NC(=O)NCc3ccccc3)c2)cc1,23µM*,15µM*,nt,1%,nt
COP(=S)(OC)Oc1nc(Cl)c(Cl)cc1Cl,nt,nt,17%,21%,-16%
C[C@H](CO)N1C[C@H](C)[C@@H](CN(C)C(=O)Nc2ccccc2)Oc2c(NC(=O)Nc3ccccc3)cccc2C1=O,?,?,nt,1%,nt
c1cc(OCCN2CC2)ccn1,7.3µM*,3.3µM*,nt,nt,nt
O=C(O)c1cc(Cl)ccc1Cl,nt,nt,-18%,14%,-30%
C[C@@]12CC[C@H](O)C[C@@H]1CC[C@H]1[C@H]2CC[C@@]2(C)[C@@H](C3=CC(=O)OC3)CC[C@]12O,nt,nt,7%[16.9 µM],3%[21 µM],-3%[17 µM]
COC(=O)C1=C(c2cc3ccccc3o2)C[C@@H]2CC[C@H]1N2C,-19%,-20%,nt,0%,nt
Cc1c(N=Nc2c(O)n(Cc3ccccc3)c(=O)[nH]c2=O)c(=O)n(-c2ccccc2)n1C,12µM*,16µM*,-39%,9%,4%
O=C(c1ccc(Cl)cc1)C1CCCN(Cc2ccc3ncccc3c2)C1 (centres undefined),16µM*,15µM*,?,8%,7.1µM*
CCOC(=O)C1=C(CN2CCN(c3ccc(C)cc3C)CC2)NC(=O)NC1c1ccc(OC)cc1 (centres undefined),?,?,nt,9%,nt
Nc1c(C(=O)OCc2ccccc2)c2nc3ccccc3nc2n1Cc1cccs1,?,?,?,2%,-9%
C/C=C(\C)C(=O)OC1C(C)=C2C(C1OC(=O)CCCCC)C(C)(OC(C)=O)CC(OC(=O)CCC)C1(O)C2OC(=O)C1(C)O (centres undefined),nt,nt,?,nt,18µM*
COc1ccc(CN2CCCC(C(=O)c3ccc(Cl)cc3)C2)c(OC)c1 (centres undefined),18µM*,?,-29%,nt,-12%
COc1ccc2[nH]c(C)c(CCNCc3cc(OC)c(OC)c(OC)c3)c2c1,-60%,?,?,5%,18µM*
NCc1cc(=O)[nH]o1,-6%,-2%,-7%,-1%,-14%
CCc1ccc(CN2CCCC(C(=O)c3sccc3C)C2)o1 (centres undefined),?,?,-2%,9%,-6%
CC(=NCc1ccc2c(c1)OCO2)c1c(O)n(-c2ccc(C)cc2)c(=O)[nH]c1=O,-8%,-4%,19%,1%,-8%
Cc1oc(-c2cccs2)nc1CSCC(=O)N1CCC2(CC1)OCCO2,?,-26%,11%,2%,1%
C=CCn1c(O)c(C(CC)=NCCc2c[nH]c3ccccc23)c(=O)[nH]c1=O,16µM*,?,12%,3%,-13%
CCN1C[C@]2(COC(=O)c3ccccc3N3C(=O)C[C@H](C)C3=O)CC[C@H](OC)[C@@]34[C@@H]5C[C@H]6[C@H](OC)[C@H]5[C@](O)(C[C@@H]6OC)[C@@](O)([C@@H](OC)[C@@H]23)[C@@H]14,-7%,12%,5%,14%[56.1 µM],-2%
NC12CN3CN(CN(C3)C1)C2 (tested in a mixture with another compound),-7%,-8%,16%,8%,-3%
Cc1ccc(NC(=O)c2ccc(C)c(S(=O)(=O)N3CCCCC3)c2)nc1,?,-22%,nt,nt,nt
SMILES,TDP1 cell noCPT,DT40 TDP1 CPT,RORg inh,TDP1 inh,VP16 counter
CN(CC1COc2ccccc2O1)c1nc(-c2cccnc2)nc2ccccc12 (centres undefined),23µM*,21µM*,?,8%,3%
CC(=NCc1ccco1)c1c(O)n(C)c(=O)n(C)c1=O,-13%,-22%,42%,0%,8%
CCOc1ccc(CNCCc2ccc3c(c2)OCO3)cc1,?,1%,-19%,6%,-9%
COc1ccccc1-n1c(-c2ccc(C)cc2)nc2ccccc2c1=O,12µM*,?,5%,nt,7%
COc1ccc(C(Nc2cccc([N+](=O)[O-])c2)P(=O)(OC(C)C)OC(C)C)cc1 (centres undefined),16µM*,16µM*,-1%,nt,-3%
CCOc1cc(C(=O)N2CCC3(CC2)OCCO3)cc(OCC)c1OCC,-3%,-3%,0%,0%,-12%
Oc1cc(O)c2c(c1)OC(c1cc(O)c(O)c(O)c1)C(O)C2 (centres undefined),?,3.3µM*,16%,16µM*,-4%
C=CCNC(=O)c1c(N)n(Cc2ccco2)c2nc3ccccc3nc12,15µM*,7.3µM*,39%,3%,-2%
CCC(C)n1c(O)c(/C=N/Nc2ccccc2)c(=O)[nH]c1=S (centres undefined),10%,-2%,14µM*,5%,6.3µM*
Cn1c(=O)c2c(-c3ccccc3)n3c(c2n(C)c1=O)C(c1ccco1)Nc1ccccc1-3 (centres undefined),?,?,nt,0%,nt
O=c1[nH]c(O)c(N=Nc2cc(C(F)(F)F)ccc2Cl)c(=O)[nH]1,?,?,20%,1%,-4%
CC(=O)Nc1cc(-c2cccc(C(=O)N(C)C)c2)cn2c(-c3cccc(C(F)(F)F)c3)cnc12,16µM*,18µM*,nt,nt,nt
CCC(C)n1c(O)c(C=NCCc2ccccc2)c(=O)[nH]c1=S (centres undefined),-29%,-14%,10µM*,4%,?
CCOP(=O)(OCC)/C(C#N)=C/c1ccc(Br)cc1,-24%,-5%,3%,9%,-5%
C=CCn1c(C)c(C=C2C(=O)NC(=O)NC2=O)c2ccccc21,?,?,0%,nt,5%
O=C(C(=O)N1CCOCC1)c1cn(CCCOc2ccccc2)c2ccccc12,?,-23%,28%,0%,2%[10 µM]
O=C1Nc2ccccc2Oc2ccccc21,10%,7%,nt,nt,nt
Cc1cccc(Cn2cccc(C(=O)Nc3cc(C)on3)c2=O)c1,-23%,-23%,nt,0%,nt
Cn1c(=O)oc2cc(S(=O)(=O)N3CCCC(C(=O)N4CCN(c5cccc(Cl)c5)CC4)C3)ccc21 (centres undefined),8.2µM*,9.2µM*,nt,4%,nt
COC(=O)C1=C(c2cccc(OCc3ccccc3)c2)C[C@@H]2CC[C@H]1N2C(=O)NCCCc1ccccc1,?,?,nt,0%,nt
c1cc(N2CCCC3(CCNCC3)C2)ccn1,9.2µM*,9.2µM*,-8%,nt,-2%
c1ccc(CN2Cc3ccccc3-n3nncc3C2)cc1,?,-5%,nt,nt,nt
O=c1c2ccccc2cnn1Cc1n[nH]c(=S)n1C1CC2CCC1C2 (centres undefined),18µM*,?,?,nt,-15%
CC(C)c1c(C(=O)NC(c2cccnc2)C(F)(F)F)cnn1-c1nccc(-c2cccs2)n1 (centres undefined),13µM*,?,nt,nt,nt
